The text below walks through data of PubChem BioAssay AID493162 (ICCB-Longwood Screening Facility, Harvard Medical School, 2011).

Screen size: about 46,000 compounds; about 430 (0.93%) were called active. This is one part of a sample in which actives are shown more often than they occur. Rule as the data show it: active = normalized absorbance mostly below about 85% (no sharp cut-off); inactive = mostly above about 86%.

For the assay, the system named is Vaccinia virus DNA polymerase (E9) processive complex. Briefly: vaccinia E9 polymerase processive synthesis inhibitors, primary screen, biochemical, absorbance (AID 493162). The settings on record: in vitro processive DNA synthesis, absorbance read-out; stronger effect = lower value; concentration not given here.
In the case of `COc1ccc(C2C(C#N)=C(N)OC(C)=C2C(=O)OCc2ccccc2)cc1` (stereo unspecified), the normalized absorbance was 102% (inactive).

Turning to `CC(C)NC(=O)CN1C(=O)c2cccnc2Oc2ccccc21`, the normalized absorbance was 102% (inactive).

For `Cc1ccccc1NC1=NC2(CCCCC2)N=C(N)N1`, the normalized absorbance is 100% (inactive).

Take `Nc1ccc(-c2nc3ccccc3[nH]2)c(N)c1`: the normalized absorbance was 99.3% (inactive).

In the case of `O=C1CC(c2ccc(Cl)cc2)Sc2nc3ccccc3n21` (stereo unspecified), the normalized absorbance is 100% (inactive).

As to `O=P(O)(CN1CCCCCC1)C1Cc2ccccc2C1`, the normalized absorbance is 84.6% (inactive).

For the molecule `O=S(=O)(Cc1ccc(Cl)cc1)N1CCc2ccccc2C1`, the normalized absorbance was 107% (inactive).

Take `O=C(O)c1ccc(N=Cc2ccc(OC(=O)c3sc4ccccc4c3Cl)cc2)cc1`: the normalized absorbance is 100% (inactive).

As for `COc1ccccc1NC(=O)c1cccc(N2C(=O)C3CC=CCC3C2=O)c1` (stereo unspecified), the normalized absorbance is 89.3% (inactive).

Take `O=C(Nc1nc(-c2ccccc2)cs1)c1cccc(S(=O)(=O)N2CCCC2)c1`: the normalized absorbance was 111% (inactive).

In the case of `COc1ccc(C(=O)N2CCN(c3ccc(N4CCOCC4)nn3)CC2)cc1`, the normalized absorbance is 101% (inactive).

In the case of `CC(=Nc1ccc(N(C)C)cc1)C1=C(O)c2ccccc2C1=O`, the normalized absorbance was 103% (inactive).

`CC(C)(C)c1cn2c3ccccc3nc2n1CCCO`: the normalized absorbance was 96.5% (inactive).

On to `COc1ccc(NS(=O)(=O)c2ccc(Oc3c(C#N)cccc3C#N)cc2)cc1`, for which the normalized absorbance is 104% (inactive).

As to `CC(=O)N1CC(C)Oc2cc(S(=O)(=O)N(C)Cc3ccccc3)ccc21` (stereo unspecified), the normalized absorbance was 103% (inactive).

On to `N#Cc1ccccc1NC(=O)CSc1ccccc1`, for which the normalized absorbance was 105% (inactive).

With `Cc1ccc2cc(CCNC(=O)CCC3CCCC3)c(=O)[nH]c2c1`, the normalized absorbance is 101% (inactive).

Turning to `Clc1ccc(-c2ncc3ccccn23)c(Cl)c1`, the normalized absorbance was 101% (inactive).

`O=C(NCCc1ccccc1)C(C(=O)c1ccccc1)n1ccccc1=O` (stereo unspecified): the normalized absorbance was 104% (inactive).

For the molecule `N#CCCn1c(=S)n(CCC#N)c2ccccc21`, the normalized absorbance was 106% (inactive).

Regarding `Cn1c(NCc2ccccc2)nc2ccccc21`, the normalized absorbance was 101% (inactive).

Take `CCN(CC)c1ccc(C=Nc2cc(C)cc(C)c2)cc1`: the normalized absorbance is 100% (inactive).

Turning to `O=C(O)CSc1ccc2ccccc2c1Br`, the normalized absorbance was 85.4% (active).

Regarding `O=C(OCC(=O)N1CCCCCC1)c1ccc(Cl)nc1`, the normalized absorbance was 106% (inactive).

For the molecule `O=C1/C(=C/c2ccc(N3CCOCC3)cc2)CCc2ccccc21`, the normalized absorbance is 100% (inactive).

Regarding `COC(=O)c1coc(-c2ccccc2)n1`, the normalized absorbance was 102% (inactive).

On to `N#Cc1c(-c2cccs2)nc(SCC(=O)c2ccc(Br)cc2)[nH]c1=O`, for which the normalized absorbance is 68.9% (active).

`O=C(O)CCCC(=O)Nc1ccccn1`: the normalized absorbance is 98.3% (inactive).

For `COc1ccc(-c2cc(-c3ccccc3)nc(SCC(N)=NC#N)c2C#N)cc1`, the normalized absorbance is 100% (inactive).

Consider `c1ccc(-c2cc(NCC3CC3)n3cnnc3n2)cc1`, for which the normalized absorbance is 98.2% (inactive).

`CCOC(=O)CSc1nc(N)c2c3c(sc2n1)CCC3`: the normalized absorbance is 95.7% (inactive).

On to `CC(C)NC(=O)Oc1noc2ccc(Cl)cc12`, for which the normalized absorbance is 99.1% (inactive).

In the case of `O=C(O)CC(c1ccccc1)c1cc(Cl)ccc1O` (stereo unspecified), the normalized absorbance was 73.5% (active).

Consider `O=C1NC(=Nc2ccc(O)cc2)S/C1=C\c1ccc(Cl)cc1Cl`, for which the normalized absorbance is 100% (inactive).

Turning to `Cc1nc(C)nc(N(Cc2ccccc2)Cc2ccccc2)n1`, the normalized absorbance was 94.7% (inactive).

With `COc1ccc2c(C)cc(-n3nc(C)cc3C)nc2c1`, the normalized absorbance is 99% (inactive).

Regarding `CS(=O)(=O)c1nc2ccccc2[nH]1`, the normalized absorbance is 103% (inactive).

For the molecule `C=CCN1C(=O)/C(=C/c2ccc3c(c2)n(C)c(=O)n3C)C(=O)NC1=S`, the normalized absorbance was 100% (inactive).

With `O=C(O)CCc1nc2cc(Cl)ccc2n(Cc2ccccc2)c1=O`, the normalized absorbance was 98.8% (inactive).

Regarding `O=C(NCc1cccnc1)c1cc(-c2ccccn2)nc2ccccc12`, the normalized absorbance was 102% (inactive).

As to `COC(=O)c1c(NC(=O)c2ccc(OC)cc2)sc2c1CCN(C(C)C)C2`, the normalized absorbance is 56.5% (active).

With `O=C(NCCCN1CCCC1)c1cc(-c2ccncc2)nc2ccccc12`, the normalized absorbance is 86.5% (inactive).

With `Cc1nc2ccc(S(=O)(=O)NC(CC(C)C)C(=O)NC3CCCCCC3)cc2s1` (stereo unspecified), the normalized absorbance is 103% (inactive).

In the case of `COc1cccc(C2=Nc3ccccc3C2=O)c1`, the normalized absorbance was 99.2% (inactive).

Turning to `CCOc1cc(/C=C2\SC(=S)N(C(C)C(=O)O)C2=O)ccc1O` (stereo unspecified), the normalized absorbance was 99% (inactive).

With `Cc1nc2cc(Cl)ccc2c(=O)n1-c1nc2ccccc2[nH]1`, the normalized absorbance is 103% (inactive).

For the molecule `ClCc1csc(-c2ccccc2)n1`, the normalized absorbance is 96.4% (inactive).

In the case of `CSC1=NCCN1S(=O)(=O)c1ccc(Br)cc1`, the normalized absorbance was 110% (inactive).

Take `Cc1c(CNCCC2=CCCCC2)c(C(=O)O)c(C)n1Cc1cccc(Cl)c1`: the normalized absorbance is 92% (inactive).

For `CCOc1ccc(C(=O)Nc2nc3c(OC)cccc3s2)cc1`, the normalized absorbance is 106% (inactive).

Regarding `Cc1nc(SCC(=O)c2ccc(Cl)cc2)c(C#N)c(C)c1C`, the normalized absorbance is 99.7% (inactive).
